In PubChem BioAssay (Tox21) one finds Potency data, which are given here for 36 compounds.

Results filed as inconclusive are left out. Where a call stands in place of a potency, no number is given. The source made the active and inactive calls. The call rests on the fitted dose curve; in most records, active means well fitted cell-killing curve with a large enough effect in the repeat runs; inconclusive means weak or mixed curves, or effect the other way; inactive means no such curve, though single readings can be large or run the other way.
Potency means the concentration at half of the fitted maximal effect.

The nature of this experiment: qHTS assay for small molecule activators of the heat shock response signaling pathway - cell viability counter screen (AID 743209). Further: nearly all actives have a fitted effect of over 50% in size. The note with it: HSE-bla HeLa viability, CellTiter-Glo luminescence, 5 h; series mostly up to 62.6 µM. In outline:
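HSE-bla HeLa cells plated overnight, then exposed to Tox21 compounds (23 nL in DMSO) for 5 h at 37 C. After the bla reporter read, CellTiter-Glo was added in the same wells and luminescence read after 30 min at room temperature.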
For orientation: Quantitative high-throughput screening tests each substance at several concentrations.
Turning to `CC(C=O)Cc1ccc2c(c1)OCO2` (stereo unspecified), the Potency result is “inactive”.

Take `c1ccc(N2CCNCC2)cc1`: the Potency entry is “inactive”.

Take `C[C@]12CC[C@H]3[C@@H](CCC4=CC(=O)CC[C@@]43C)[C@@H]1CC[C@@H]2C(=O)O`: the Potency entry is “inactive”.

On to `CC1CCC(=O)O1` (stereo unspecified), for which the Potency entry was “inactive”.

On to `CC1=C(C(=O)O)N2C(=O)[C@@H](N)[C@H]2SC1`, for which the Potency result is “inactive”.

For the compound `COc1cccc2c1cc([N+](=O)[O-])c1c(C(=O)O)cc3c(c12)OCO3`, the Potency is 3.89 µM (active).

On to `O=C(CCN1CC1)OCC(CO)(COC(=O)CCN1CC1)COC(=O)CCN1CC1`, for which the Potency entry was “inactive”.

Regarding `Fc1ccc(C2(Cn3cncn3)OC2c2ccccc2Cl)cc1` (stereo unspecified), the Potency entry is “inactive”.

On to `CC(C(O)c1ccccc1)N(C)C/C=C/c1ccccc1` (stereo unspecified), for which the Potency result is “inactive”.

As for `CC1(C(=O)Nc2ccc(O)c(Cl)c2Cl)CCCCC1`, the Potency result was “inactive”.

`O=C(Nc1ccccc1)N(Cc1ccc(Cl)cc1)C1CCCC1`: the Potency entry is “inactive”.

With `O=C1CN2CCOC2(c2ccccc2Cl)c2cc(Cl)ccc2N1` (stereo unspecified), the Potency entry was “inactive”.

On to `CCNc1nc(NC(C)C)nc(OC)n1`, for which the Potency result is “inactive”.

`NC1=NC(=O)C(c2ccccc2)O1` (stereo unspecified): the Potency entry is “inactive”.

Regarding `CCOC(=O)C1(c2ccccc2)CCN(CCc2ccc(N)cc2)CC1`, the Potency result was “inactive”.

Consider `CCOC(=O)C(c1c(O)c2ccccc2oc1=O)c1c(O)c2ccccc2oc1=O`, for which the Potency entry is “inactive”.

For `CC1COC2(c3ccccc3Cl)c3cc(Cl)ccc3NC(=O)CN12` (stereo unspecified), the Potency result is “inactive”.

Turning to `COc1cccc(C(=O)NN(C(=O)c2cc(C)cc(C)c2)C(C)(C)C)c1C`, the Potency entry is “inactive”.

On to `O=S(=O)(O)C(F)(F)C(F)(F)C(F)(F)C(F)(F)C(F)(F)C(F)(F)F`, for which the Potency result was “inactive”.

With `CN1CCC(N(Cc2ccccc2)c2ccccc2)CC1`, the Potency result was “inactive”.

As to `Clc1ccccc1N1CCNCC1`, the Potency entry was “inactive”.

With `COP(=S)(OC)Oc1ccc(S(N)(=O)=O)cc1`, the Potency result is “inactive”.

`O=C(NCO)NCO`: the Potency result is “inactive”.

With `CCCCC(=O)Cl`, the Potency entry was “inactive”.

In the case of `Fc1cc(Br)ccc1CBr`, the Potency entry was “inactive”.

As to `Nc1c(Br)cc([N+](=O)[O-])cc1[N+](=O)[O-]`, the Potency result was “inactive”.

Consider `CCC#N`, for which the Potency entry is “inactive”.

Regarding `CCOP(=S)(Oc1cnc(C(C)(C)C)nc1)OC(C)C` (stereo unspecified), the Potency entry was “inactive”.

As for `CC(C)(C)NCC(O)c1cc(Cl)c(N)c(Cl)c1` (stereo unspecified), the Potency entry was “inactive”.

Turning to `CCOC(=O)/C=C(C)/C=C/C[C@@H](C)CCCC(C)C`, the Potency is 38.9 µM (active).

For `CCC(=O)C(CCN(C)C)(c1ccccc1)c1ccccc1`, the Potency entry was “inactive”.

Turning to `ClCCCN1CCN(c2cccc(Cl)c2)CC1`, the Potency result was “inactive”.

In the case of `CN1C[C@@H](NS(=O)(=O)N(C)C)C[C@@H]2c3cccc4c3c(cn4C)C[C@H]21`, the Potency result was “inactive”.

Regarding `CCN(CC)CCOC(=O)C(C)(c1ccccc1)c1ccccc1`, the Potency result is “inactive”.

Turning to `CC(C(=O)c1ccccc1)N(C)C` (stereo unspecified), the Potency result is “inactive”.

In the case of `COC(=O)COc1ccc(Cl)cc1Cl`, the Potency result is “inactive”.
